The values that follow come from PubChem BioAssay.

Assay [1] in a line: E. coli DRC41 culture turbidity changes, primary screen, E. coli filamentation inducer project, strain DRC41, OD650, 48 h (AID 1152).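 Note: E. coli MC1000 strain DRC41 lacking acrAB efflux pump and sulA.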 The settings on record: E. coli DRC41 (acrAB sulA), higher = more signal, called active from +8 up or from −8 down.
The nature of assay [2]: small-molecule binders of probe aLefty1, primary screen, biochemical, small-molecule microarray, 635/667 nm fluorescence (AID 1153).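 Note: score merges spot fluorescence with signal-to-noise ratio from the scanned slide images.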 The settings on record: higher = more signal.
Assay [3] in a line: PSAC antagonists in infected red cells, primary screen, cell-based, P. falciparum Indochina, OD700, 1 h (AID 1154). The note with it: P. falciparum Indochina infected RBC osmotic lysis, higher = more signal, called active from +8 up or from −8 down.
Assay [4] is described as follows: PSAC antagonists in infected red cells, primary screen, cell-based, P. falciparum Indochina, OD700, 2 h (AID 1155).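 Note: lysis reports solute entry through the parasite surface anion channel PSAC; channel blockers reduce lysis of infected cells.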 The note with it: P. falciparum Indochina infected erythrocytes, osmotic lysis OD700; higher = more signal, called active from +8 up or from −8 down.
Assay [5] can be described thus: osmotic lysis modulators in infected erythrocytes, primary screen, PSAC antagonist project, cell-based, P. falciparum Indochina, OD700, 3 h (AID 1156). The settings on record: higher = more signal, called active from +8 up or from −8 down.
Assay [6] can be described thus: PSAC antagonists in infected red cells, primary screen, cell-based, P. falciparum Indochina, OD700, 18 h (AID 1157). The note with it: P. falciparum Indochina infected erythrocytes, osmotic lysis OD700, 18 h; higher = more signal, called active from +8 up or from −8 down.
Assay [7] is described as follows: modulators of S6 phosphorylation in cells, primary screen, cell-based, A549, cytoblot, luminescence, serum-stimulated (AID 1158).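 Note: serum-stimulated A549 lung adenocarcinoma cells; signal is phosphorylated S6 detected by cytoblot immunostaining with HRP secondary.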 The note with it: A549 phospho-S6 cytoblot, 5 h, higher = more signal.
Assay [8] has as its target NADPH oxidase 2 (Homo sapiens) (UniProt P04839). The experiment in a line: NOX2-dependent H2O2 signal modulators, primary screen, NOX inhibitor project, cell-based, HEK293-NOX2, PMA-stimulated, Amplex Red fluorescence (AID 1159). Note: test concentration not given here. The note with it: 45 min, higher = more signal, called active from +8 up or from −8 down.
For assay [9], the target named is NADPH oxidase 4 (Homo sapiens) (UniProt Q9NPH5). The experiment in a line: NOX4-dependent H2O2 signal modulators, primary screen, NOX inhibitor project, cell-based, HEK293-NOX4, tetracycline-induced, Amplex Red fluorescence (AID 1160). The note with it: 45 min, higher = more signal, called active from +8 up or from −8 down.
Chain of NADPH oxidase 4 (Homo sapiens) (Q9NPH5 whole entry, looked up): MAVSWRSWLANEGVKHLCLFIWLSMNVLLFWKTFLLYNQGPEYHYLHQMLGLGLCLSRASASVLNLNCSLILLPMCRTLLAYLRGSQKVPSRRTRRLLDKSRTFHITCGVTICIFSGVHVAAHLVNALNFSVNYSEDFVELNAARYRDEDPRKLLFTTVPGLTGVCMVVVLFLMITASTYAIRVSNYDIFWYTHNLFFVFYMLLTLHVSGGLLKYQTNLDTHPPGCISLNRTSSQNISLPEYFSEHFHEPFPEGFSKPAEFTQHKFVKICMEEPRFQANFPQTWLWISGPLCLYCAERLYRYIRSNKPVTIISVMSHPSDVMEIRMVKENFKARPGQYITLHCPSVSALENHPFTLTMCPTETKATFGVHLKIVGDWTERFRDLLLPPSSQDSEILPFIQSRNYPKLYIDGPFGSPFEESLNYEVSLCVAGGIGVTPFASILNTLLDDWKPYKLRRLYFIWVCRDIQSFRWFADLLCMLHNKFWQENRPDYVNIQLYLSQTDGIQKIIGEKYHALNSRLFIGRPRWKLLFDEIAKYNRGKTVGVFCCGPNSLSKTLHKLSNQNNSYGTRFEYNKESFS
Assay [10] concerns the target NADPH oxidase 5 (Homo sapiens) (UniProt Q96PH1). The experiment in a line: NOX5-dependent H2O2 signal modulators, primary screen, NOX inhibitor project, cell-based, HEK293-NOX5, Amplex Red fluorescence (AID 1161). The settings on record: HEK293-NOX5, ionomycin, 45 min, higher = more signal.
Assay [11] in a line: A549 cell viability effects, profiling panel, calcein-AM fluorescence, 48 h, basal (AID 1162). Note: test concentration not given here. The note with it: higher = more signal.
A short description of assay [12]: adipocyte viability effects, profiling panel, cell-based, 3T3-L1 adipocytes, calcein-AM fluorescence, 48 h, basal (AID 1163). Note: test concentration not given here. The settings on record: 3T3-L1 adipocytes viability, higher = more signal.
A short description of assay [13]: HepG2 cell viability effects, profiling panel, calcein-AM fluorescence, 48 h, basal (AID 1164). Note: test concentration not given here. The note with it: higher = more signal.
Assay [14] can be described thus: MM1S cell viability effects, profiling panel, calcein-AM fluorescence, 48 h, basal (AID 1165).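 Note: viability of MM1S multiple myeloma cells under basal unstimulated conditions; test concentration not given here.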 The note with it: higher = more signal.
A short description of assay [15]: basal RPMI8226 viability, no added stimulus, profiling panel, cell-based, calcein-AM fluorescence, 48 h, PK04 Diversity Set (AID 1166).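 Note: cells grown under basal conditions without added stimulus; test concentration not given here.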 The settings on record: RPMI8226 myeloma viability, higher = more signal.
Assay [16] in a line: basal HepG2 mitochondrial membrane potential changes, profiling panel, cell-based, JC-1 fluorescence, 24 h, 100 nL compound (AID 1167). Note: test concentration not given here. The settings on record: higher = more signal.
Assay [17] is described as follows: basal 3T3-L1 adipocyte mitochondrial potential changes, profiling panel, cell-based, JC-1 fluorescence, 3T3-L1 adipocytes, 24 h, 100 nL compound (AID 1168). Note: test concentration not given here. The settings on record: JC-1 mitochondrial fluorescence, higher = more signal, called active from +8 up or from −8 down.
A short description of assay [18]: basal RPMI8226 mitochondrial membrane potential changes, profiling panel, cell-based, JC-1 fluorescence, 24 h, 100 nL compound (AID 1169). Note: test concentration not given here. The note with it: RPMI8226 myeloma, JC-1 mitochondrial potential fluorescence, higher = more signal.
A short description of assay [19]: basal MM1S mitochondrial membrane potential changes, profiling panel, cell-based, JC-1 fluorescence, 24 h, 100 nL compound (AID 1170). Note: test concentration not given here. The settings on record: higher = more signal.
Assay [20] is described as follows: A549 lung cancer cell viability effects, profiling panel, resazurin fluorescence, 24 h, PK04 Diversity Set (AID 1171). Note: test concentration not given here. The settings on record: higher = more signal, called active from +8 up or from −8 down.

Active and inactive are the calls of the source.

Chain of NADPH oxidase 2 (Homo sapiens) (P04839 whole entry, looked up): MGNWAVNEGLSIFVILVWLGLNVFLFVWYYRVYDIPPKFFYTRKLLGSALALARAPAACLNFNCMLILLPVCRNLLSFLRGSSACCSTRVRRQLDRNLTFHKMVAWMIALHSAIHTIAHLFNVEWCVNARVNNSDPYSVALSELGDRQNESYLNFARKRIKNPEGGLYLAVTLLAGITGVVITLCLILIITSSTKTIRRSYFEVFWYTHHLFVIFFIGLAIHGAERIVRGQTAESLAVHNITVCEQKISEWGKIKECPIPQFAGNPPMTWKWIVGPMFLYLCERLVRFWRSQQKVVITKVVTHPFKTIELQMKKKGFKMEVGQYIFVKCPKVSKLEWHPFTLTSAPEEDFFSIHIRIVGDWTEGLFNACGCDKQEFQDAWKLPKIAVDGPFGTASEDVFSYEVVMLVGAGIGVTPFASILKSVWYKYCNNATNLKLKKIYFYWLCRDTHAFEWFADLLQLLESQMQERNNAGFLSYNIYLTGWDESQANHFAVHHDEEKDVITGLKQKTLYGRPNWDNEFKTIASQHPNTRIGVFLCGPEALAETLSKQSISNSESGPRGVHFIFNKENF
Chain of NADPH oxidase 5 (Homo sapiens) (Q96PH1 whole entry, looked up): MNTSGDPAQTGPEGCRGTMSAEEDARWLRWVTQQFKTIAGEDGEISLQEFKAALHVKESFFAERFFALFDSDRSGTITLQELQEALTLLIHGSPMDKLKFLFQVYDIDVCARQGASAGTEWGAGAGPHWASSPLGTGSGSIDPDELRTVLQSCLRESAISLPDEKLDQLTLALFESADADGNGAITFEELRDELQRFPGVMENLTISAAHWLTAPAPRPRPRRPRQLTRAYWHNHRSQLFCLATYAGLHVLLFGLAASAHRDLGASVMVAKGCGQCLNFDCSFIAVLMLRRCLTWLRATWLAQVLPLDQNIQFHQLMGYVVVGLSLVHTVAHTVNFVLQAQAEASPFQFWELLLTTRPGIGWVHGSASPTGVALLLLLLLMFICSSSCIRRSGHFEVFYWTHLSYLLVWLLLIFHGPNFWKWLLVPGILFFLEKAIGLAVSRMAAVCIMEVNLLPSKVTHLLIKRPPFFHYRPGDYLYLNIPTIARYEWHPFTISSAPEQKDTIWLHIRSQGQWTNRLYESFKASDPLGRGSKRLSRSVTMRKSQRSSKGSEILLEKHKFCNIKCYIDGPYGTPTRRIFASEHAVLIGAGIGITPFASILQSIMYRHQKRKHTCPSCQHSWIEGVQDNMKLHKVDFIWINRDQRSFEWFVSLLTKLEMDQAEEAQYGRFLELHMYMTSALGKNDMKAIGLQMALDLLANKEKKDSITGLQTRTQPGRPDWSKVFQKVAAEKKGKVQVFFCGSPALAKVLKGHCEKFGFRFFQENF

`COC(=O)C(CC#Cc1ccc2c(c1)[C@]1(C(=O)N2)[C@H](C(=O)N2CCc3cc(OC)c(OC)cc3C2)[C@H]2C(=O)O[C@H](c3ccccc3)[C@H](c3ccccc3)N2[C@@H]1c1ccc(O)cc1)C(=O)OC`: the z-score in assay [1] was 1.58 (inactive); in assay [3], 6.21 (inactive); in assay [4] it was 1.93 (inactive); in assay [5] it was 1.93 (inactive); in assay [6], 0.958 (inactive); in assay [7], 0.125. For the same compound, the z-score is -0.0647 (inactive) in assay [8]; -1.83 (inactive) in [9]; 0.121 in assay [10]; -0.703 in assay [11]; 1.08 in assay [12]; 0.613 in [13]. Further, the z-score in assay [14] was -0.993; in [15] it was -3.27; in assay [16], -1.81; in assay [17], 0.604 (inactive); in assay [18] it was -0.606; in assay [19], 0.567. The z-score in [20] is -0.216 (inactive). This compound came in with a composite z-score in [2] of -0.321.

As to `Cc1cc(C)c(C(O)C2C=CC3C(=O)N(c4ccccc4)C(=O)C3N2Nc2ccccc2)c(C)c1` (stereo not given), the z-score was -0.687 (inactive) in assay [1]; 1.72 (inactive) in [3]; 1.23 (inactive) in assay [4]; 0.244 (inactive) in assay [5]; 1.44 (inactive) in [6]; -0.824 in [7]. Moreover, the z-score in assay [8] is -1.56 (inactive); in [9], -3.06 (inactive); in assay [10], -3.17; in [11], 0.479; in [12], -1.35; in assay [13] it was 1.37. Further, the z-score was 0.541 in [14]; 0.281 in assay [15]; -1.21 in [16]; -0.422 (inactive) in assay [17]; -0.225 in assay [18]; -0.425 in [19]. Further, the z-score in assay [20] is -0.825 (inactive). In assay [2], this compound had a composite z-score of 0.157.

As for `CN(C)CCCCCCNC(=O)[C@@H]1C[C@@H]2C(=O)NCC(=O)N2[C@@H]1c1ccc(O)cc1`, the z-score is -0.407 (inactive) in [1]; 0.755 (inactive) in assay [3]; -0.296 (inactive) in assay [4]; 0.794 (inactive) in assay [5]; -0.114 (inactive) in [6]; -0.341 in assay [7]. The z-score in [8] was -0.289 (inactive); in assay [9] it was 0.12 (inactive); in assay [10], 0.524; in [11] it was -0.627; in assay [12] it was 0.5; in [13], -0.963. The z-score is -0.539 in assay [14]; 0.71 in [15]; -1.16 in assay [16]; -0.782 (inactive) in assay [17]; 0.3 in [18]; 0.216 in [19]. The z-score in assay [20] is -0.898 (inactive). In [2], this compound showed a composite z-score of 0.298.

For the compound `O=C1O[C@H](c2ccccc2)[C@H](c2ccccc2)N2[C@H]1[C@@H](C(=O)NC[C@H](O)c1ccccc1)[C@]1(C(=O)Nc3ccccc31)[C@H]2c1ccccc1OCCO`, the z-score in [1] is 2.45 (inactive); in assay [3] it was 5.21 (inactive); in [4] it was 1.84 (inactive); in assay [5] it was -2.5 (inactive); in assay [6] it was -0.343 (inactive); in assay [7], 2.39. In addition, the z-score in assay [8] was 1.23 (inactive); in assay [9], 0.707 (inactive); in assay [10] it was 0.34; in assay [11], -1.78; in assay [12], 0.559; in assay [13], -5.16. For the same compound, the z-score in assay [14] was -3.38; in assay [15], -4.61; in assay [16], -2.92; in assay [17], 2.95 (inactive); in assay [18] it was -1.15; in assay [19], -2.19. The z-score in assay [20] was -3.12 (inactive). The compound also returned a composite z-score in assay [2] of 0.453.

Take `O=C(CS)NCCCCCNC(=O)[C@@H]1C[C@@H]2C(=O)N3CCC[C@H]3C(=O)N2[C@@H]1c1ccc(O)cc1`: the z-score was -0.391 (inactive) in [1]; 2.25 (inactive) in assay [3]; 0.508 (inactive) in [4]; -2.66 (inactive) in assay [5]; 0.251 (inactive) in assay [6]; -0.244 in assay [7]. Moreover, the z-score in assay [8] was 0.927 (inactive); in [9], 0.313 (inactive); in assay [10] it was -0.651; in [11] it was 0.644; in assay [12] it was -0.239; in assay [13] it was 0.413. Moreover, the z-score in assay [14] is -0.96; in [15], 0.125; in [16], -0.264; in assay [17] it was -0.155 (inactive); in assay [18], -0.282; in [19], 0.684. Further, the z-score in assay [20] was -0.284 (inactive). This compound had a composite z-score in assay [2] of 0.109.

For `COC(=O)[C@@]1(Cc2ccccc2N=[N+]=[N-])N=C(c2ccc(OCCCO)cc2)O[C@H]1c1ccccc1`, the z-score in [1] is -0.734 (inactive); in assay [3], 22.9 (active); in assay [4], 8.4 (active); in assay [5] it was 0.0321 (inactive); in assay [6] it was 2.28 (inactive); in assay [7], 0.0781. For the same compound, the z-score in assay [8] is -2.34 (inactive); in assay [9], 0.355 (inactive); in [10] it was -1.76; in [11] it was -2.99; in [12], -0.421; in [13] it was -5.47. The z-score in assay [14] is -3.58; in assay [15], -3.93; in assay [16], -3.13; in assay [17], -0.138 (inactive); in assay [18], -1.06; in assay [19], -2.9. Besides, the z-score in assay [20] was -2.88 (inactive). Also, the composite z-score in assay [2] is 0.406.

For the compound `O=C1c2ccccc2[C@](Cc2ccccc2I)(C(=O)NC2CC2)[C@H](c2ccc(CO)cc2)N1Cc1ccccc1Cl`, the z-score in assay [1] is -1.03 (inactive); in assay [3] it was 8.39 (active); in assay [4], 0.825 (inactive); in assay [5] it was 2.82 (inactive); in assay [6] it was 0.966 (inactive); in assay [7] it was -0.283. The z-score in assay [8] was 0.717 (inactive); in assay [9], 0.466 (inactive); in assay [10], 0.739; in [11] it was -0.138; in [12], -0.103; in assay [13], -0.0887. For the same compound, the z-score in [14] was -1.39; in [15] it was -0.715; in [16], 0.833; in [17], -0.469 (inactive); in assay [18], -0.332; in assay [19], -0.664. Moreover, in assay [20], the z-score is 0.623 (inactive). The compound further had a composite z-score in assay [2] of 0.44.

Take `CC(C)C[C@@H]1NC(=O)[C@@H]2C[C@H](C(=O)NCCCC[N+](C)(C)C)[C@H](c3cccc(OCCO)c3)N2C1=O`: the z-score in [1] is -0.44 (inactive); in assay [3] it was 3.73 (inactive); in [4], 1.16 (inactive); in assay [5], -0.369 (inactive); in assay [6], 0.645 (inactive); in assay [7] it was -0.102. Also, the z-score in [8] is -1.2 (inactive); in assay [9], -0.152 (inactive); in [10] it was -0.372; in assay [11] it was -0.316; in assay [12] it was -0.0337; in assay [13], -0.75. For the same compound, the z-score in [14] is -1.3; in [15] it was -0.122; in [16], -1.16; in assay [17], -0.915 (inactive); in assay [18], 0.789; in assay [19] it was -0.132. The z-score in [20] is -0.331 (inactive). In assay [2], the composite z-score is 0.115.
